# Results: PubChem BioAssay (NCATS)
# Inconclusive results are not listed. A number with no mark means an inactive call. Active and inactive are the calls of the source. Calls come from the whole dose curve; as a rule, active = well fitted inhibition curve with a large enough effect; inconclusive = small, poorly fitted or top-dose-only effect; inactive = flat fitted curve, though single readings scatter.
# Target: Voltage-gated inwardly rectifying potassium channel KCNH2 (Homo sapiens) (UniProt Q12809)
# Assay: qHTS Assay for Small Molecule Inhibitors of the Human hERG Channel Activity (AID 588834);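 note: lower thallium flux fluorescence means stronger hERG block; nearly all actives have a fitted effect of over 50% in size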; for activity change, negative = inhibition: top concentration of the series differs between compounds
# Details: U2OS BacMam hERG, FluxOR thallium flux fluorescence; series mostly up to 46.1 µM; activity change, negative = inhibition: at the top concentration
# Summary of the method: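 Measured: FluxOR fluorescence after thallium stimulation in U2OS cells transduced with hERG by baculovirus. Compounds pre-incubated around 10 min; medium Opti-MEM with 2% FCS. AC50 from Hill equation.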
# % is set by controls: 0 for no effect and ±100 for the full control effect; potency is the fitted concentration of half-maximal effect.
# Voltage-gated inwardly rectifying potassium channel KCNH2 (Homo sapiens), sequence (Q12809 whole entry, looked up): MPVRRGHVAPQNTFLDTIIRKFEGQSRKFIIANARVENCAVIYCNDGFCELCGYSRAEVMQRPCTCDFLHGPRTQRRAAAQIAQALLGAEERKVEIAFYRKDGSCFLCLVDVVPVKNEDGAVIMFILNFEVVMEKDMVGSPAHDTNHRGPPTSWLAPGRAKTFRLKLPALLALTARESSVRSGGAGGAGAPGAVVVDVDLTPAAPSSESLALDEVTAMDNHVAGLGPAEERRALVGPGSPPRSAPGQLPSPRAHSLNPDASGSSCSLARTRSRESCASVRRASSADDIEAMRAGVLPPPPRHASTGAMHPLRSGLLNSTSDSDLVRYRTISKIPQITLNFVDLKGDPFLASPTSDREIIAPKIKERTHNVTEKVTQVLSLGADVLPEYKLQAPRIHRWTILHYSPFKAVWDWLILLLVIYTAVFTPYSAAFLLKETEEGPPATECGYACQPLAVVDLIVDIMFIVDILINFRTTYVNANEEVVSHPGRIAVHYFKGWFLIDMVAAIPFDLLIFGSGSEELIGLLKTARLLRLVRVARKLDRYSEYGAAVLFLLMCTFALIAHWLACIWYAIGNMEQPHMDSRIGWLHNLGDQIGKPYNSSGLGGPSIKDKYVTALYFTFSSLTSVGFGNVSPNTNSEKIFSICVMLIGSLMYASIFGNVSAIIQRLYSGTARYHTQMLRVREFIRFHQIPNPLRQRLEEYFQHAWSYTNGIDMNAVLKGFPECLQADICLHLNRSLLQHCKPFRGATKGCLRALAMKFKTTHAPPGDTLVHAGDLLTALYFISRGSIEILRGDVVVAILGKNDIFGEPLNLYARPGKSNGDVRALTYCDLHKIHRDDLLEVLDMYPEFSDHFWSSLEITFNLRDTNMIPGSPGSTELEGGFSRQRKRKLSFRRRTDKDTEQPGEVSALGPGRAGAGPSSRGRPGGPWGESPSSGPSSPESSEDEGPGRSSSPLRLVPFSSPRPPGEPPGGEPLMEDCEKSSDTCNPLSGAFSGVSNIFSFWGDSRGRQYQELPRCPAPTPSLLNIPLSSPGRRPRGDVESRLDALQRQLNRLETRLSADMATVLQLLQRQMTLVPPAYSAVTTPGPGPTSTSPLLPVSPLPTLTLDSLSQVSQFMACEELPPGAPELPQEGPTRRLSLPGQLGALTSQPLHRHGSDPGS
SMILES,"activity change, negative = inhibition",Potency
OC[C@H]1O[C@@H](n2cnc3c(NC4CCCCC4)ncnc32)[C@H](O)[C@@H]1O,1.15%,–
N=C(N)SCCc1ccc(CCSC(=N)N)cc1,1.34%,–
CO[C@H]1C[C@@H]2CC[C@@H](C)[C@@](O)(O2)C(=O)C(=O)N2CCCC[C@H]2C(=O)O[C@H]([C@H](C)C[C@@H]2CC[C@@H](O)[C@H](OC)C2)CC(=O)[C@H](C)C=C(C)[C@@H](O)[C@@H](OC)C(=O)[C@H](C)C[C@H](C)/C=C/C=CC=C1C,–,inactive
CC(C(=O)O)c1ccc(C(=O)c2ccccc2)s1 (stereo not drawn),-16% [at 20.6 µM],–
CN1CCc2ccccc2Cc2[nH]c3ccccc3c2CC1,–,8.91 µM (active)
NCCCCC(=O)O,-1.99%,–
COC1=C(OC)C(=O)c2ccccc2C1=O,-10.5%,–
O=C(O)c1cc(=O)c2c(Cl)cc(Cl)cc2[nH]1,-2.65%,–
O=C(c1cc(O)c(O)c([N+](=O)[O-])c1)c1ccccc1F,6.87%,–
C[N+](C)(C)CCOP(=O)(O)OP(=O)([O-])OC[C@H]1O[C@@H](n2ccc(N)nc2=O)[C@H](O)[C@@H]1O,0.28%,–
CN(C)[C@@H]1C(=O)C(C(=O)NCN2CCCC2)=C(O)[C@@]2(O)C(=O)C3=C(O)c4c(O)cccc4[C@@](C)(O)C3C[C@@H]12 (stereo partly drawn),–,inactive
NC(N)=NC(=O)c1nc(Cl)c(N2CCCCCC2)nc1N,–,8.91 µM (active)
CC1(C)[C@@H](O[C@H]2O[C@H](C(=O)O)[C@@H](O)[C@H](O)[C@H]2O[C@@H]2O[C@H](C(=O)O)[C@@H](O)[C@H](O)[C@H]2O)CC[C@]2(C)[C@H]3C(=O)C=C4[C@@H]5C[C@@](C)(C(=O)O)CC[C@]5(C)CC[C@@]4(C)[C@]3(C)CC[C@@H]12,-20.7%,–
O=S(=O)(c1cccc2c(I)cccc12)N1CCCNCC1,–,11.2 µM (active)
O=C(O)CC[C@@H](C(=O)O)N1C(=O)c2ccccc2C1=O,11.6%,–
CCN1/C(=C/C(C)=O)Sc2ccc(OC)cc21,4.02%,–
Ic1ccc(N2CCN(Cc3c[nH]c4ncccc34)CC2)cc1,–,1.12 µM (active)
O=Nc1ccc2oc(=O)ccc2c1,5.7%,–
C[C@@H](NC(=O)/C(C#N)=C/c1ccc(O)c(O)c1)c1ccccc1,-3.94%,–

SMILES,"activity change, negative = inhibition",Potency
NCCCCCCCCCCN,0.747%,–
O=c1[nH]c2cc(Cl)c(Cl)cc2[nH]c1=O,1.72%,–
CN1CCc2cc(NC(=O)Nc3cccnc3)ccc21,25%,–
Nc1ccn([C@@H]2O[C@H](CO)[C@@H](O)[C@@H]2O)c(=O)n1,12%,–
NO,-3.71%,–
Cc1onc(-c2c(F)cccc2Cl)c1C(=O)N[C@@H]1C(=O)N2[C@@H]1SC(C)(C)[C@@H]2C(=O)O,–,inactive
COC(=O)[C@H]1[C@H]2C[C@@H]3c4[nH]c5cc(OC)ccc5c4CCN3C[C@H]2C[C@@H](OC(=O)/C=C/c2cc(OC)c(OC)c(OC)c2)[C@@H]1OC,–,7.94 µM (active)
Cn1cc(C2=C(c3ccc(Cl)cc3Cl)C(=O)NC2=O)c2ccccc21,–,2.51 µM (active)
C[C@@H](CN1CCC(Cc2ccccc2)CC1)[C@@H](O)c1ccc(O)cc1,–,0.631 µM (active)
COc1cccc2c1C(=O)c1c(O)c3c(c(O)c1C2=O)C[C@@](O)(C(=O)CO)C[C@@H]3O[C@H]1C[C@H](N)[C@H](O[C@@H]2CCCCO2)[C@H](C)O1,11.3%,–
O=C(O)[C@@H]1C[C@@H](C(=O)O)N1,15.6%,–
C=C/C(C)=C/[C@@]1(C)SC(=O)C(C)=C1O,5.86%,–
NCCCS(=O)(=O)O,20.7%,–
O=C1C(SCCO)=C(SCCO)C(=O)c2ccccc21,11.5%,–
CC(=O)N[C@H](C(=O)O)C(C)(C)SN=O,4.4%,–
CCCCCCCCCCCCCCCCCCNC(=O)OCC(COP(=O)([O-])OCC[n+]1ccsc1)OC (stereo not drawn),2.16%,–
Cc1cc(NC(=O)Nc2ccc3c(ccn3C)c2)sn1,17.7%,–
CN(C)c1nc2c(Br)c(Br)c(Br)c(Br)c2[nH]1,-21.1%,–
O=C1O/C(=C/Br)CCC1c1cccc2ccccc12 (stereo not drawn),–,5.62 µM (active)
